# Experimental data taken from PubChem BioAssay AID504462 (Sanford-Burnham Center for Chemical Genomics, 2011).
# Screen size: about 340,000 compounds; about 1,700 (0.5%) were called active. The list comes from a sample in which actives are over-represented; it also holds similar structures and randomly drawn compounds. Values without a mark were called inactive. No stated cut-off is given here; in the data, active means inhibition above about 40%; inactive means the rest.
# Target: Cysteine protease ATG4B (Homo sapiens) (UniProt Q9Y4P1)
# Assay: blockers of ATG4B cysteine protease activity – biochemical, fluorescence, uHTS, primary screen (AID 504462)
# Conditions: ATG4B cleavage of LC3-PLA2, NBD-HPC fluorescence, 1 h; at 8.33 µM; hits give high values
# Chain of Cysteine protease ATG4B (Homo sapiens) (Q9Y4P1 whole entry, looked up): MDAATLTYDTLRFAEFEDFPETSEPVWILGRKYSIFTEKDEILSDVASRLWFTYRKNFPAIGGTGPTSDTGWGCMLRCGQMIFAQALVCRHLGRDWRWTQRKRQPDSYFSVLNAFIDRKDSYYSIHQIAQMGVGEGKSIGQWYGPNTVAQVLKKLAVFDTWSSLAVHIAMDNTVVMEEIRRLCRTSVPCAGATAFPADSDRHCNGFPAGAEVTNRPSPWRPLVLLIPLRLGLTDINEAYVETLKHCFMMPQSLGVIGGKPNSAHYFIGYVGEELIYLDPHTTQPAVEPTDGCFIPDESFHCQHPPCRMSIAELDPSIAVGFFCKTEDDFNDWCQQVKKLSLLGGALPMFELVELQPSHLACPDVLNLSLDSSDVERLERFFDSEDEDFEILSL
row,Structure (SMILES),inhibition
1,COC(=O)Cc1c(-c2[nH]c3ccccc3c2CC(=O)OC)[nH]c2ccccc12,5.62%
2,CCN(C[C@H]1N[C@@](CC)(C(=O)OC)[C@H]2C(=O)N(Cc3ccccc3)C(=O)[C@@H]12)S(=O)(=O)c1ccc(C(F)(F)F)cc1,1.74%
3,CCc1c(O)cc2n(c1=O)-c1ccccc1C2(C)C,-8.25%
4,CCOc1ccc(CC(=O)NCCS(=O)(=O)N2CCN(c3ccccc3)CC2)cc1,-6.99%
5,Cc1ccc(C(=O)Nc2c(C#N)c(C)c(C)n2Cc2ccccc2)cc1,15.5%
6,Cn1c(=O)c2c(SCC(=O)N3CCOCC3)nc(C3CC3)nc2n(C)c1=O,-4.88%
7,Cc1ccc(CNC(=O)c2ccccc2CCc2ccccc2)cc1,46.1% (active)
8,CCC(=O)c1cc2c(cc1NC(=O)c1cccs1)OCCO2,-18.9%
9,COc1ccc(C(=O)CC(=O)c2ccc(C)cc2)c(O)c1,1.97%
10,COc1ccc(NC(=O)C2CCC(CNc3c(N4CCCCC4)c(=O)c3=O)CC2)c(OC)c1 (configuration not stated),26.1%
11,O=C(COc1cc(Cl)c(Cl)cc1Cl)NC(=O)NC1CCCC1,-1.73%
12,CC1O[C@H](OC2C(COC3OC(CO)C(O)[C@H](O)C3O)OC(OC3CC[C@]4(C)C(CC[C@@]5(C)[C@@H]4C=C[C@]46OC[C@@]7(CCC(C)(C)C[C@H]74)C(O)C[C@@]56C)C3(C)C)C(O)C2O)C(O)C(O)C1O (some centres not stated),-8.64%
13,CC(=O)c1c(C)n(-c2ccc(C)cc2)c2ccc(O)cc12,-0.19%
14,Cc1c(Cl)c([N+](=O)[O-])nn1CCCC(=O)Nc1cc(Cl)ccc1Cl,63.1% (active)
15,CSC1=NCCN1C(=O)Cc1cccc2ccccc12,-4.14%
16,O=C(COC(=O)Cn1[nH]c(=O)c2ccccc2c1=O)Nc1c(Cl)cccc1C(F)(F)F,1.19%
17,O=C(Cn1cc(/C=N/NC(=O)c2cccc(C(F)(F)F)c2)c2ccccc21)Nc1ccc(F)cc1,5.83%
18,CC(C)Cc1ccc(C(C)C(=N)N)cc1 (configuration not stated),8.66%
19,COC(=O)c1c(NC(=O)CSc2nncs2)sc2c1CCCCC2,-14.5%
20,O=C(N/N=C\C1CC=CCC1)c1ccc(Br)o1 (configuration not stated),-3.72%
21,Oc1c(Cl)cc(Cl)c(Cl)c1Cc1c(O)c(Cl)cc(Cl)c1Cl,87.4% (active)
22,OC(CNCc1ccc(Cl)c(Cl)c1)c1ccccc1 (configuration not stated),40%
23,Cn1c2c(c(=O)n(C)c1=O)C(c1ccc(O)cc1)Nc1ccccc1O2 (configuration not stated),-5.48%

row,Structure (SMILES),inhibition
1,O=C(Nc1ccccc1Cl)N1CCN(c2ccc3nncn3n2)CC1,-9.87%
2,O=C1CSC(=S)N1/N=C/c1ccc(O)c([N+](=O)[O-])c1,74.7% (active)
3,O=C(/C=C/c1ccc(Cl)cc1)N1CCN(c2ccccc2[N+](=O)[O-])CC1,41.9% (active)
4,COCCCNC(=O)C1CCN(c2ccc(N3CCOCC3)nn2)CC1,-8.6%
5,O=C1c2ccccc2C(=O)N1CCCCCCN1C(=O)c2ccccc2C1=O,2.67%
6,CCCC1=Nc2cc(C(=O)NCc3ccco3)ccc2Sc2ccccc21,40.2% (active)
7,CCOC(=O)c1ccc(NNC(C)=O)c([N+](=O)[O-])c1,-7.65%
8,CCCn1c(C)cc(-c2csc(NC(=O)CCc3nc4ccccc4c(=O)[nH]3)n2)c1C,-1.22%
9,CCN1CCN(C(C(=O)NC2CCCC2)c2cc3c(cc2[N+](=O)[O-])OCO3)CC1 (configuration not stated),-0.97%
10,CCn1c(Cc2ccc(OC)cc2)nnc1SCC(=O)Nc1ccc(N2CCOCC2)cc1,-5.02%
11,Cn1c(SCC(=O)N/N=C/c2ccc(O)c(O)c2)nc2ccccc21,-12.3%
12,O=[N+]([O-])/C=C/c1ccc2c(ccn2Cc2ccccc2)c1,5.14%
13,O=C(O)CCn1cc(/C=C/C(=O)c2ccc(Cl)cc2)c(-c2cccc(Br)c2)n1,53.3% (active)
14,Cc1cccc(C)c1N1CCN(S(=O)(=O)N2CCOCC2)CC1,19.1%
15,CC(=O)NC1(c2cccc(F)c2)CCN(CC(=O)NC(C)C)CC1,-3.58%
16,CCN1C[C@@H]2[C@@H]3C(=O)N(Cc4ccccc4)C(=O)[C@@H]3[C@](C)(C1=O)N2C(=O)c1ccc(C(C)(C)C)cc1,-18.2%
17,COC(=O)[C@@H](NC(=O)NCc1cccc(OC)c1)C(C)C,-0.62%
18,CS(=O)(=O)Nc1ccc(C(=O)N2CCCC2)cc1,-2.74%
19,CCCCn1c(N)c(N(CCC(C)C)C(=O)CC2OC(=O)c3ccccc32)c(=O)[nH]c1=O (configuration not stated),-0.15%
20,Cc1ccc(N2CC(C(=O)NCCS(=O)(=O)N3CCN(c4ccccc4)CC3)CC2=O)cc1 (configuration not stated),-5.93%
21,CCOC(=O)N/N=C/c1cn(Cc2ccccc2Cl)c2ccccc12,48% (active)
22,CN(c1ccc(OCC(=O)NC2=NCCS2)cc1)S(=O)(=O)c1ccc(F)cc1,-9.32%
23,S=C(Nc1ccccc1)Nc1ccc2ccccc2c1,-5.73%

row,Structure (SMILES),inhibition
1,CCC1OC(c2ccc([N+](=O)[O-])cc2)=Nc2ccccc21 (configuration not stated),-2.62%
2,CC1CCN(CC(=O)c2c[nH]c3ccccc23)CC1,-5.44%
3,COCCN1C=C2C(=O)C(C)(OC(=O)C3CCCC3)C(=O)C=C2C=C1c1ccsc1 (configuration not stated),2.63%
4,O=C1C[C@@H]2c3c(cccc3CN1Cc1ccccc1)C[C@@H](O)[C@H]2O,0.85%
5,CC(C)c1ccc2c(c1)c(SC(C)(C)C)c(CC(C)(C)C(=O)O)n2Cc1ccc(Cl)cc1,56.2% (active)
6,COc1ccc2c(c1)CCc1c(C(=O)N3CCc4ccccc4C3)noc1-2,55.6% (active)
7,O=C(c1cn2ccccc2n1)N1CCc2c([nH]c3ccccc23)C1c1ccccn1 (configuration not stated),-13.7%
8,CCN(CC)C(=O)c1sc2nc(-c3ccccc3)ccc2c1N,-13.8%
9,Cc1ccccc1/C=C\c1nc(O)c([N+](=O)[O-])c(=O)[nH]1,4.7%
10,CCNC(=O)c1ccc(OCC(=O)Nc2ccc(F)cc2)c(OC)c1,2.31%
11,COC(=O)Cc1ccc(NC(=S)NCc2ccccc2)cc1,8.5%
12,CCOC(=O)c1c(-c2ccccc2)oc2cc(Br)c(O)cc12,-6.47%
13,Fc1cccc(Cl)c1CSc1ccc(-c2ccco2)nn1,41.7% (active)
14,C#CCOCCOCCOCCNc1nc(N2CCN(C(=O)CCCCCCCCCCNC(=O)[C@H]([C@@H](C)CC)n3cc(CCCCN=C(N)N)nn3)CC2)nc(N2CCN(C(=O)CCCCCCCCCCNC(=O)[C@H](CO)n3cc(CCCSC)nn3)CC2)n1,41.9% (active)
15,S=C(NCCc1ccccc1)NCC1CCCO1 (configuration not stated),-7.53%
16,O=C(O)C1=NN(c2c(F)c(F)cc(F)c2F)C(=O)CC1,-1.19%
17,CCOCCCn1c(SCC(=O)Nc2cc(OC)ccc2OC)nc2ccccc2c1=O,4.76%
18,Cc1ccc2[nH]c(=O)c(CC=C(Cl)Cl)c(C)c2c1,-4.78%
19,COc1ccccc1S(=O)(=O)c1c(C)cc(C)[nH]c1=O,-5.56%
20,Cc1ccccc1N1CCN(C2CCCN(C(=O)c3ocnc3C)C2)CC1 (configuration not stated),4.49%
21,O=C(CN1C(=O)C2C3C=CC(C3)C2C1=O)NCC1COc2ccccc2O1 (configuration not stated),0.03%
22,O=C(N/N=C\c1ccc(Br)cc1)c1ccc(Cn2cccn2)o1,-3.61%
23,Cc1ccc(OCCOc2cccc(/C=N/NC(N)=O)c2)cc1,-2.28%

row,Structure (SMILES),inhibition
1,Cc1cccc(NC(=S)NCCc2ccc(F)cc2)c1C,20.9%
2,CCOC(=O)c1cnn(Cc2ccccc2Cl)c1N,-5.17%
3,CO/N=C/c1ccc(N2CCN(C(=O)c3cccc(Cl)c3)CC2)c([N+](=O)[O-])c1,-0.58%
4,COc1ccc(NS(=O)(=O)c2cc(NC(=O)COc3ccccc3F)ccc2OC)cc1,-14.9%
5,CCCN1C2CCCC1CC(NC(=O)c1cccc(OC)c1)C2 (configuration not stated),-4.61%
6,Cc1cccc(N2CCN(C(c3ccc(N(C)C)cc3)c3nnnn3C(C)(C)C)CC2)c1C (configuration not stated),-1.38%
7,COc1ccc(S(=O)(=O)/N=C2\C=C(NS(=O)(=O)c3ccccc3)C(=O)c3ccccc32)cc1,-24.5%
8,Fc1ccc2c(c1)C(c1cccnc1)=NNC(c1cccs1)=N2,-1.31%
9,CCN(CC)S(=O)(=O)c1ccc2c3c(cccc13)C(=O)S2,-12.5%
10,CCc1ccccc1NC(=O)/C(=C/c1ccccc1)c1ccccc1,59.5% (active)
11,CN(C)c1cc(N)c2ccccc2n1 (tested in a mixture with another compound),-6.07%
12,CCCC1=Nc2cc(C(=O)NCCN3CCCC3)ccc2Sc2ccccc21,3.01%
13,Cc1c(Cl)c([N+](=O)[O-])nn1CCCC(=O)NC(C)c1ccccc1 (configuration not stated),19.6%
14,Cc1cccc(C2c3[nH]c4ccccc4c3CCN2C(=O)c2cc(-c3cccn3C)n[nH]2)n1 (configuration not stated),62.3% (active)
15,CC(C)c1nc(SCC(=O)Nc2cccc(C(=O)O)c2)c2c3c(sc2n1)CCCC3,68.4% (active)
16,COc1ccc(/C=C2/CCCc3ccccc3C2=O)cc1,42.3% (active)
17,O=C(O)c1ccccc1/C=N/Nc1ccc(S(=O)(=O)Nc2ccc(Cl)cc2)cc1[N+](=O)[O-],1.28%
18,Cc1ncc(CC(=O)n2cc(C(=O)c3cc(Cl)ccc3O)cn2)s1,80% (active)
19,O=C(c1n[nH]c2c1CCC2)N1CCCC(Nc2cccc(F)c2)C1 (configuration not stated),5.08%
20,Cc1cc(NC(=O)c2ccco2)c(=O)n(Cc2c(F)cccc2Cl)c1,4.88%
21,Cc1cc(N(C)C)cc(C)[n+]1[O-],1%
22,CC(C)CCNC(=O)C1CCCN(S(=O)(=O)c2ccc(F)cc2)C1 (configuration not stated),0.97%
23,Cc1cccc(OC(=O)c2sc3ncn(C)c(=O)c3c2C)c1,-3.95%
